CHX counter = affects cycloheximide protein synthesis inhibition readout, counter-screen | 300,000 tested, 12% active | max response, % | cell reporter, cycloheximide protein synthesis inhibition counterscreen | AID 2314; in the data active = max response mostly above about 13%, no sharp cut-off; inactive = mostly below about 14%; note: read at 38.3 µM for the half of the compounds with a filed dose; 0% is about no effect
Pf growth 96h = P. falciparum growth inhibition at 96 hour, primary screen for plastid delayed-death inhibitors | P. falciparum luciferase reporter growth, 96 h | Potency, µM (highest dose often 28.7 µM), without a hit: at the top dose activity change, negative = inhibition, most hits filed as inhibitors | 320,000 tested, 6.9% active | AID 504834; note: potency is the fitted concentration of half-maximal effect; % is set by controls: 0 for no effect and ±100 for the full control effect
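Readout is luminescence from an integrated firefly luciferase in P. falciparum. Red cells, 2% hematocrit and 0.05% parasitemia final, were cultured with compound through two parasite generations (96 hours) at 37 C, 5% CO2.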
NS1 function inh = influenza NS1 inhibition; Potency, µM (top dose mostly 46.1 µM), without a hit: at the top dose activity, positive = more growth; 270,000 tested, 0.4% active; calls by dose curve; note: potency is the fitted concentration of half-maximal effect; actives are rising curves; nearly all actives have a fitted effect of over 50% in size
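Compounds were scored for reversing the slow growth caused by influenza A NS1 in S. cerevisiae, measured by optical density at 600 nm. Assay medium contained 2% galactose at pH 6.0; NS1-free yeast of the same strain were the positive control.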
Shiga toxin inh = inhibitors of Shiga toxin in Vero cells; AID 2315; Vero cells, Shiga toxin protein synthesis inhibition reporter; inhibition, % at 38.7 µM; 290,000 tested, 9.2% active; in the data active = inhibition mostly above about 28%, no sharp cut-off; inactive = mostly below about 43%; note: 0% is about no effect
Pf growth 48h = P. falciparum growth inhibition at 48 hours (one generation); P. falciparum luciferase growth in erythrocytes, 48 h; Potency, µM (titrated, usually from 28.7 µM), without a hit: top-dose activity change, negative = inhibition, actives largely listed as inhibitors; 310,000 tested, 5.9% active; AID 504832; note: potency is the fitted concentration of half-maximal effect; % is set by controls: 0 for no effect and ±100 for the full control effect
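Firefly luciferase activity from engineered P. falciparum reports growth; inhibitors lower the luminescent signal. Cultures contained 2% hematocrit erythrocytes at 0.1% final parasitemia.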
SARS PLpro yeast = SARS-CoV PLP inhibition in yeast; Potency, µM (series often up to 32.9 µM), without a hit: at the top dose activity, positive = growth rescue, most hits filed as activators; S. cerevisiae expressing SARS-CoV PLpro, growth rescue; 330,000 tested, 0.19% active; calls by dose curve; note: potency is the fitted concentration of half-maximal effect; 0% is about no effect; nearly all actives have a fitted effect of over 55% in size
* marks the source's active call; other numbers are inactive results; ? = inconclusive; · = not tested or not shown. Only some compounds are listed: those with a hit (about 21% of all), similar ones and a draw of the others. Unless noted, calls come from the whole dose curve; as a rule, active = well fitted inhibition curve with a large enough effect; inconclusive = small, poorly fitted or top-dose-only effect, or another doubt; inactive = no such curve, though single readings can be large or run the other way.

SMILES | CHX counter | Pf growth 96h | NS1 function inh | Shiga toxin inh | Pf growth 48h | SARS PLpro yeast
Cc1cccc(N2CCN(S(=O)(=O)c3c(C)nc4scc(C)n4c3=O)CC2)c1C | -4 | ? | -3% | 16 | 0% | -9%
Nc1ccc2nc(SCC(=O)c3ccccc3)sc2c1 | 45* | ? | -26% | 68* | 0% | -20%
CCOC(=O)c1[nH]c2ccc(F)cc2c1NC(=O)c1cc(OC)c(OC)c(OC)c1 | 4 | 2% | -8% | -7 | ? | -9%
COc1ccccc1N1CCN(S(=O)(=O)CCNC(=O)c2cccc(F)c2)CC1 | · | -6% | · | · | -26% | 5%
Cc1ccc(-c2noc(CCC(=O)N3CCN(c4cc(C)ccc4C)CC3)n2)cc1 | · | · | · | · | · | -16%
CCc1ccccc1NC(=O)CCC(=O)N1CCSc2ccccc21 | 1 | 4.1µM* | 7% | -3 | -10% | -3%
COc1ccc(OC)c(NC(=O)N2CCCc3ccccc32)c1 | 25* | -24% | -2% | 30 | 24% | -3%
NC(=O)c1ncc(C(F)(F)F)cc1Oc1ccc(C(F)(F)F)cc1 | -6 | · | 17% | -17 | 15% | 15%
Cn1nnnc1SCc1ccc(C(=O)Nc2nccs2)cc1 | 37* | · | -1% | 51* | 67% | -10%
O=c1[nH]nc(SCCS(=O)(=O)c2ccc(F)cc2)n1-c1ccc2c(c1)OCCO2 | 2 | 6% | 0% | 1 | 6% | 0%
Cc1ccc2c(c1)c1c(n2CC(O)CN2CCCCCC2)CCCC1 (stereo not given) | -2 | 20% | -3% | -2 | 8.3µM* | -1%
Cc1nc(SCC(=O)NC(=O)NC(C)(C)C)nc(C)c1C | -4 | 1% | -5% | -4 | -7% | -2%
O=C1Nc2ccccc2/C1=C/c1cccnc1 | -1 | ? | · | -9 | -10% | -17%
Cc1ccc(Cn2ccc(C3CC3)n2)cc1 | 62* | 102% | · | 52 | 117% | 1%
CCc1ccccc1NC(=O)N1CCc2ccccc21 | 16* | -2% | -33% | 53* | 21% | -2%
CSc1ccccc1OCc1cc(C(=O)NCCCc2ccccc2)no1 | 6 | ? | 10% | 33 | -13% | -1%
CN(C)c1oc(COc2ccc(F)cc2)nc1C#N | 6 | · | -3% | -5 | -2% | -27%
Cn1ncc2c(c(SCc3ccc(Cl)cc3Cl)nn2C)c1=O | -3 | ? | 3% | -3 | 7.4µM* | 0%
Cc1cc(Cl)ccc1NC(=O)C1CCCN1C(=O)c1cccs1 (stereo not given) | -2 | 27% | 4% | 3 | -2% | 0%
COCC(C)NS(=O)(=O)c1ccc(NC(=O)c2ccccn2)cc1 (stereo not given) | 11* | -8% | -7% | 31* | 31% | -2%
CC(C)Sc1nc(N)c2c3c(sc2n1)CN(C)CC3 | 16* | · | 6% | 21 | 1µM* | -4%
Cc1ccc(S(=O)(=O)N2CCOCC2)cc1C(=O)N1CCN(c2ccc(C(F)(F)F)cn2)CC1 | · | · | · | · | · | -18%
O=c1[nH]c2ccc(Cl)cc2c(O)c1-c1ccccc1 | 27* | -10% | -4% | 78* | 37% | 1%
CN(C)CCCN(C(=O)c1ccc([N+](=O)[O-])s1)c1nc2cc3c(cc2s1)OCCO3 | 12* | 13% | -19% | 20 | 22% | 0%
COc1cc(OC)cc(C(=O)Nc2ccc(Cn3ccnc3)cc2)c1 | 15* | 22% | 9% | 25 | ? | 0%
SMILES | CHX counter | Pf growth 96h | NS1 function inh | Shiga toxin inh | Pf growth 48h | SARS PLpro yeast
CCN(CC)CCCNC(=O)Cn1cnc2sc(C)c(S(=O)(=O)N3CCC(C)CC3)c2c1=O | -1 | ? | -15% | -5 | 15% | 5%
CCCOC(=O)C1=C(C)N(C)C(=O)NC1c1cc2c(cc1Br)OCO2 (stereo not given) | -1 | 10% | 15% | -8 | ? | -2%
Cc1ccc(C)c(OCC(=O)Nc2ccc(C(=O)O)cc2NC(=O)COc2cc(C)ccc2C)c1 | 4 | 8% | 14% | 21 | 33% | -4%
CCCc1nc(-c2cc3ccc(C)cc3[nH]c2=O)no1 | 23* | 3.7µM* | -2% | 59* | 6% | -1%
Cc1ccc(C(=O)NC(=S)N2CCN(c3cc(C)ccc3C)CC2)cc1 | 38* | -28% | 19% | 49* | ? | 6%
CNCC(O)Cn1c2c(c3ccccc31)CCCC2 (stereo not given) | 0 | 11% | 3% | -6 | 10µM* | 1%
Cn1c2ccccc2c2cc(/C=N/NC(=O)c3ccc(O)cc3O)ccc21 | 32* | 37% | 8% | 72* | -30% | -2%
O=C(NCc1ccncc1)c1cccc(S(=O)(=O)N2CCc3ccccc32)c1 | · | ? | · | · | ? | -3%
Cc1cc(C)cc(NC(=S)N2CCN(c3ccccn3)CC2)c1 | -1 | 8% | -15% | 5 | 5% | 0%
C=CCN1/C(=C2/SC(=S)N(C)C2=O)Sc2ccccc21 | 2 | 8% | 8% | 16 | 51% | -8%
C=CCNCCOCCOc1ccc(C)cc1Br | 28* | 3% | 10% | 47 | 80% | -15%
C/C=C(\C)c1nnc(NC(=O)OCC)s1 | 15* | · | 5% | 42* | 28% | -5%
Cc1cc(C)c2c(c1)cc(C)c1nnc(SCC(=O)N3CCCc4ccccc43)n12 | -2 | 5.9µM* | 3% | -13 | 1% | -18%
CCOc1ccc2nc(N3CCC(C(=O)N4CCN(C5CCCCC5)CC4)CC3)sc2c1 | 48* | 25% | 11% | 64* | 22% | -6%
CCOc1cc(S(=O)(=O)NCc2ccco2)c(OCC)cc1-n1cnnn1 | 34* | ? | -6% | 76* | -1% | 0%
COc1ccc(N(CN2C(=O)C3CCCCC3C2=O)C(=O)c2ccco2)cc1 (stereo not given) | -2 | 8% | -1% | 2 | 1% | 1%
COC(=O)c1ccc(OCC(=O)c2ccccc2)cc1 | 46* | 153% | -16% | 67* | · | 7%
CCN(c1ccccc1)S(=O)(=O)c1cccc(C(=O)NCC2(N(C)C)CCCCC2)c1 | · | ? | · | · | ? | -2%
O=C(CSc1nncc(=O)[nH]1)NC1CCCCC1 | -3 | 3.7µM* | 9% | 5 | 11% | 1%
Cc1c(C(=O)N/N=C/c2ccoc2)cccc1[N+](=O)[O-] | 21 | ? | 1% | 19 | -17% | 4%
COc1cccc(/C=C/C(=O)OCC(=O)NC2CC2)c1OC | · | · | · | · | · | -4%
